# Assay results published in PubChem BioAssay (NCATS).
# Results filed as inconclusive are left out. A number with no mark means an inactive call. Activity calls are given as the source filed them. Calls follow the shape of the dose curve; as a rule, active = well fitted inhibition curve with a large enough effect; inconclusive = small, poorly fitted or top-dose-only effect; inactive = flat fitted curve, though single readings scatter.
# System: CP286
# Test: qHTS profiling for inhibitors of Plasmodium falciparum proliferation (AID 504749); also: nearly all actives have a fitted effect of over 60% in size;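 as to activity, negative = inhibition: 0% = DMSO vehicle and full inhibition = artemisinin control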
# Conditions: P. falciparum in erythrocytes, SYBR Green DNA, 72 h; series mostly up to 28.7 µM; activity, negative = inhibition: at the top concentration
# Procedure, shortened: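 Quantitative HTS: compounds pinned into medium, infected erythrocytes added (0.3% parasitemia, 2.5% hematocrit), 72 h culture at 37 C under 5% CO2. Saponin/Triton lysis with SYBR Green I, overnight RT, then fluorescence read.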
# Potency is read from the fitted curve at half-maximal effect.
SMILES,"activity, negative = inhibition",Potency
CC/C=C\C/C=C\C/C=C\C/C=C\C/C=C\C/C=C\CCC(=O)O,-2.92%,
O=C(O)/C=C/c1ccccc1,-1.58%,
CC(=O)Oc1cccc(C(=O)O)c1OC(C)=O,-0.745%,
CC(CNC(=O)c1cccnc1)NC(=O)c1cccnc1 (stereo not given),0.645%,
CN=C1C=CC(=C(c2ccc(N(C)C)cc2)c2ccc(N(C)C)cc2)C=C1,,199 nM (active)
CC/C(=C(/CC)c1ccc(OP(=O)(O)O)cc1)c1ccc(OP(=O)(O)O)cc1,0.18%,
ClC(Cl)Cl,-0.178%,
CCCCCCCCCCCCCCCCCC[N+](C)(C)CCC[Si](OC)(OC)OC,-0.157%,
Oc1cc(O)cc(O)c1,-0.267%,
CC(=O)Nc1c(I)c(C(=O)O)c(I)c(N(C)C(C)=O)c1I,-2.81%,
CC(C)CCC[C@@H](C)[C@H]1CC[C@H]2[C@@H]3CC=C4C[C@@H](O)CC[C@]4(C)[C@H]3CC[C@]12C,-4.64%,
CCCCCCCCCCCCOCCCN,0.54%,
CC(C)(C)c1ccc2c(S(=O)(=O)O)c(C(C)(C)C)ccc2c1,2.37%,
CCSc1ccc2c(c1)N(CCCN1CCN(C)CC1)c1ccccc1S2,-19.9% [at 12.8 µM],
c1ccc(-n2cnnn2)cc1,0.147%,
CN1CCC(OC(=O)C(Oc2ccc(Cl)cc2)Oc2ccc(Cl)cc2)CC1,-0.75%,
CC(C)Cc1ccc([C@@H](C)C(=O)NS(C)(=O)=O)cc1,0.0459%,
CCCc1ccc(C(=O)O)cc1,-0.296%,
CNC(=O)c1c(I)c(C(=O)NCC(=O)Nc2c(I)c(C(=O)O)c(I)c(C(=O)NCCO)c2I)c(I)c(N(C)C(C)=O)c1I,-3.61%,
CC1CC(O)CC(C)(C)C1 (stereo not given),0.384%,
